Screening results as filed in PubChem.
G9a inh: G9a (human) methyltransferase inhibition; G9a H3K9 monomethylation, AlphaScreen, 2 h; actives 8.8% (n = 350,000); Potency, µM (series often up to 102 µM), without a hit: top-dose activity, negative = inhibition, usual class: inhibitors; also: % is scaled to controls: 0 for no effect and ±100 for the full control effect; nearly all actives have a fitted effect of over 75% in size
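Step 1: enzyme (final 20 nM) with compound, 15 min RT. Step 2: substrate peptide 500 nM and SAM 20 uM, 2 h RT. Step 3: anti-H3K9me1 antibody and AlphaScreen beads, 10 min, then plate read.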
JMJD2A Tudor: inhibitors of human JMJD2A Tudor domain | O75164 | AlphaScreen JMJD2A-Tudor / H3K4me3 peptide binding | Potency, µM (doses to about 114 µM), for the others: top-dose activity change, negative = inhibition, actives largely listed as inhibitors | actives 4.4% (n = 390,000) | AID 504339; also: % is scaled to controls: 0 for no effect and ±100 for the full control effect; nearly all actives have a fitted effect of over 50% in size
BAZ2B block: inhibitors of human BAZ2B bromodomain | Q9UIF8 | AlphaScreen BAZ2B-H3K14Ac peptide displacement | Potency, µM (series often up to 114 µM), for the others: at the highest dose activity change, negative = inhibition, hits mostly inhibitors | actives 4.4% (n = 360,000); also: % is scaled to controls: 0 for no effect and ±100 for the full control effect; nearly all actives have a fitted effect of over 60% in size
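Compounds, titrated to a top concentration of 110 uM, were incubated 30 min at room temperature with preformed BAZ2B/acetyl-K14 H3 peptide complex (50 nM each). Proximity signal was measured by AlphaScreen after 20 min with beads.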
HP1b chromo inh: HP1-beta chromodomain-methylated histone interaction inhibition | AlphaScreen HP1-beta / biotin-H3K9me3 peptide binding | Potency, µM (titrated, usually from 114 µM), inactives show at the highest dose activity change, negative = inhibition, most hits filed as inhibitors | actives 0.56% (n = 390,000); also: nearly all actives have a fitted effect of over 70% in size
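AlphaScreen: HP1-beta (50 nM) preformed 30 min with biotin-H3(1-18)K9me3 peptide (50 nM) in PBS pH 7.4, 0.01% Tween-20. Compound added for 30 min at RT, then streptavidin donor/nickel chelate acceptor beads (10 ug/mL) for 30 min.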
TDP1 inh: TDP1 (human) enzyme inhibition. Q9NUW8. recombinant TDP1, AlphaScreen DNA substrate cleavage. Potency, µM (top dose mostly 130 µM), inactives show at the top dose activity change, negative = inhibition, most hits filed as inhibitors. actives 0.28% (n = 350,000). AID 485290; also: % is scaled to controls: 0 for no effect and ±100 for the full control effect; nearly all actives have a fitted effect of over 40% in size
Target sequence (Q9NUW8 whole entry, looked up): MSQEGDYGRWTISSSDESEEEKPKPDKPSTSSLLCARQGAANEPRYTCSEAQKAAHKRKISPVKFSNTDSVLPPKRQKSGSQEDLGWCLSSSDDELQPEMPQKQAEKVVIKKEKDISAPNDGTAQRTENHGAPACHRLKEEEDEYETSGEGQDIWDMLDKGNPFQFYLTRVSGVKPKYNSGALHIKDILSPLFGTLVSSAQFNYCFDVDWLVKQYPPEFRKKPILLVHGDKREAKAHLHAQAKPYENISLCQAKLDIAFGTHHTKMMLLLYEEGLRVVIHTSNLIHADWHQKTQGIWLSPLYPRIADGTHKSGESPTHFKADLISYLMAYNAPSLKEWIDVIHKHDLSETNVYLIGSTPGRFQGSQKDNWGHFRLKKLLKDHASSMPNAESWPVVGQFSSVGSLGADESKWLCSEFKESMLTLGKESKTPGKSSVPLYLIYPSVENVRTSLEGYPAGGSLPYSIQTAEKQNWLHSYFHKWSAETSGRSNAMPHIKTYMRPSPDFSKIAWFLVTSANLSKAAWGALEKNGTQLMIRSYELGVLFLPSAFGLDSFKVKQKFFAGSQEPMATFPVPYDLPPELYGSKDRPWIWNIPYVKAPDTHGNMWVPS
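Recombinant E. coli-expressed Tdp1 (1 nM) preincubated with compound 15 min at RT, then 5'-biotin/3'-phosphotyrosine-FITC DNA substrate (15 nM) added for 5 min. AlphaScreen beads (10 ug/ml) added, 10 min RT; tyrosine-FITC cleavage read as signal loss.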
Sfp inh: Sfp phosphopantetheinyl transferase inhibition; AID 1490; actives 3.5% (n = 310,000); Q9F4F7; Biochemical Sfp PPTase activity, qHTS; Potency, µM, for inactives: largest response in the series, negative = inhibition, most hits filed as inhibitors;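 also: the enzyme is Sfp with the accession as filed and its product quenches rhodamine fluorescence; 0% = enzyme reaction without inhibitor and -100% = no enzyme wells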
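Step 1, compound plus 15 nM Sfp-PPTase, 15 min, room temperature. Step 2, add rhodamine-CoA (5 uM) and BHQ-2-YbbR (12.5 uM). Step 3, read 525/598 nm fluorescence at 0 and 30 min.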
* marks the source's active call; other numbers are inactive results; [ ] = another dose, or the depositor's remark. Hits are enriched below; roughly 12% of the tested compounds scored in any of these assays. Calls follow the shape of the dose curve; as a rule, active = well fitted curve in the direction sought with a large enough effect; inconclusive = small, poorly fitted or top-dose-only effect, or another doubt; inactive = no such curve, though single readings can be large; an effect the other way counts as inactive or inconclusive. Potency is read from the fitted curve at half-maximal effect.

For COCCNC(=O)CN(C(=O)CCC(=O)Nc1ccccn1)c1ccc(C)c(C)c1 the results were JMJD2A Tudor -7.5%, BAZ2B block 28.5%, HP1b chromo inh 22.4% and Sfp inh 12.9%.
Screening CCc1ccc(OCc2nnc(SCCN3CCOCC3)n2CC)cc1 returned G9a inh 7.08µM*, JMJD2A Tudor 3.16µM*, HP1b chromo inh inconclusive, TDP1 inh -4.2% and Sfp inh -21.0%.
Screening CCCCn1c(N)c(N(Cc2ccccc2OC)C(=O)C(C)Oc2ccc(Cl)cc2)c(=O)[nH]c1=O (stereo unspecified) returned G9a inh 30.5%, JMJD2A Tudor -11.1%, BAZ2B block -22.4%, HP1b chromo inh 4.9%, TDP1 inh 5.0% and Sfp inh 21.6%.
For CN(C(=O)CSc1nnc(C(F)(F)F)n1N)C1CCS(=O)(=O)C1 (stereo unspecified) the results were G9a inh 45.8%[12.7 µM], JMJD2A Tudor 9.5%, BAZ2B block -3.7%, HP1b chromo inh 24.3% and Sfp inh 11.3%.
For O=C(NCc1ccccc1)c1ccc2c(=O)[nH]c3c(C(=O)NCC4CCCO4)sc(=S)n3c2c1 (stereo unspecified) the results were G9a inh 44.7µM*, JMJD2A Tudor inconclusive, BAZ2B block 39.8µM*, HP1b chromo inh inconclusive, TDP1 inh 0.0% and Sfp inh -15.7%.
Cc1cc(C)cc(OCC(=O)N(Cc2ccc(C)o2)C2CCS(=O)(=O)C2)c1 (stereo unspecified) was read as G9a inh -43.1%[59 µM], JMJD2A Tudor -31.9%, BAZ2B block -27.3%, HP1b chromo inh -20.7% and TDP1 inh 11.0%.
`CC1=NN(c2ccccc2)C(=O)C1/C=C1\NC(=S)NC1=O` (stereo unspecified) gave G9a inh inconclusive, JMJD2A Tudor 56.2µM*, BAZ2B block inconclusive, HP1b chromo inh inconclusive, TDP1 inh 2.5% and Sfp inh -3.2%.
For CCN(CC)C(=O)CC(c1ccc(N(C)C)cc1)c1c(O)cc(OC)cc1OC (stereo unspecified) the results were G9a inh inconclusive, JMJD2A Tudor 50.1µM*, BAZ2B block inconclusive, HP1b chromo inh -15.8%, TDP1 inh 25.6% and Sfp inh -8.1%.
O=C(COc1ccc(/C=N/NS(=O)(=O)c2ccccc2)cc1)Nc1cccc(Cl)c1 was read as G9a inh 50.1µM*, JMJD2A Tudor -22.6%, BAZ2B block 1.2%, HP1b chromo inh 26.9%, TDP1 inh 5.2% and Sfp inh 18.7%.
Screening CCC[C@H]1C[C@H](C(=O)NC(C(C)Cl)C2O[C@@H](SC)C(OP(=O)(O)O)[C@@H](O)[C@@H]2O)N(C)C1 (stereo partly specified) returned TDP1 inh 10.2% and Sfp inh -12.3%.
CNC(=S)Nc1cccc(C(=O)O)c1 was read as G9a inh 17.8%[12.7 µM], JMJD2A Tudor -6.7%, BAZ2B block -21.6%, HP1b chromo inh 62.2%, TDP1 inh 5.5% and Sfp inh 56.2µM*.
Cc1ccccc1NC(=O)CSc1ccsc1[N+](=O)[O-] was read as G9a inh inconclusive, JMJD2A Tudor 25.1µM*, BAZ2B block 39.8µM*, HP1b chromo inh inconclusive and Sfp inh -9.6%.
COC(=O)c1ccccc1NC(=O)Cn1cnc2ccc(S(=O)(=O)N3CCC(C)CC3)cc2c1=O was read as G9a inh inconclusive, JMJD2A Tudor -6.1%[11.4 µM], BAZ2B block 7.7%, HP1b chromo inh 45.1%, TDP1 inh 2.2% and Sfp inh 89.1µM*.
For CCn1nnnc1NCc1ccc(OCc2ccc(F)cc2Cl)c(OC)c1 the results were G9a inh -18.7%, JMJD2A Tudor -14.1%, BAZ2B block -15.0%, HP1b chromo inh 26.2%, TDP1 inh 11.0% and Sfp inh -3.4%.
`CCN(c1ccccc1)S(=O)(=O)c1ccc(OC)c(NC(=O)Cc2ccc(F)cc2)c1` gave G9a inh 15.6%[12.7 µM], JMJD2A Tudor 8.1%, BAZ2B block 13.4%, HP1b chromo inh 35.6% and TDP1 inh -0.1%.
`CC1C(=O)N(Cc2cccc(F)c2)c2ccccc2N1C(=O)c1ccccc1` (stereo unspecified) gave G9a inh 3.5%, JMJD2A Tudor -2.4%, BAZ2B block 0.2%, HP1b chromo inh 23.9% and Sfp inh -12.0%.
O=C(COc1ccc2ccccc2c1)Nc1ccc(Cc2ccncc2)cc1 was read as G9a inh -9.8%, JMJD2A Tudor 79.4µM*, BAZ2B block inconclusive, HP1b chromo inh 60.5%, TDP1 inh -13.7% and Sfp inh -2.7%.
CCN(CC)c1ccc(/C=C/C(=O)c2ccc(Br)cc2)cc1 was read as G9a inh 291.2%, JMJD2A Tudor 156.8%, BAZ2B block 180.8%, HP1b chromo inh 391.9% and Sfp inh 5.7%.
`COc1ccccc1CN1CCNC(=O)C1CC(=O)NCCc1cnccn1` (stereo unspecified) gave G9a inh inconclusive, JMJD2A Tudor -5.5%, BAZ2B block 1.3%, HP1b chromo inh 12.6%[57 µM], TDP1 inh 0.0% and Sfp inh 5.6%.
CC1(C)CC(Cc2nc(=S)[nH][nH]2)C(=O)O1 (stereo unspecified) was read as G9a inh 1.78µM*, JMJD2A Tudor 50.1µM*, BAZ2B block inconclusive, HP1b chromo inh 24.4%, TDP1 inh 5.5% and Sfp inh 20µM*.
For C=CCNC(=O)c1ccccc1NC(=O)c1ccccc1SC the results were JMJD2A Tudor -7.9%, BAZ2B block 2.7%, HP1b chromo inh 30.9%, TDP1 inh 3.6% and Sfp inh 20µM*.
Cc1ccc(N/N=C/c2ccc3c(c2)OCCO3)cc1Cl was read as G9a inh 8.91µM*, JMJD2A Tudor inconclusive, BAZ2B block 10.7%, HP1b chromo inh inconclusive, TDP1 inh -0.6% and Sfp inh -9.9%.
For Cc1ccc(NC(=O)CC2SC3=NCCN3C2=O)cc1 (stereo unspecified) the results were G9a inh 7.08µM*, JMJD2A Tudor -10.0%, BAZ2B block -5.9%, HP1b chromo inh 36.8%, TDP1 inh 5.5% and Sfp inh 70.8µM*.
For Cc1cc(C)cc(OCCn2ccnc2)c1 the results were G9a inh -8.1%, JMJD2A Tudor -34.9%, BAZ2B block -23.9%, HP1b chromo inh 23.7%, TDP1 inh 5.9% and Sfp inh 20.9%.
